Data: PMC4336329 (PLoS ONE, 2015)
The whole screen tested about 310,000 compounds, of which about 14,000 (4.5%) showed an effect of 50% or more. The effect is printed as a negative number. The list comes from a sample in which strong results are over-represented; it also holds similar structures and randomly drawn compounds. Where a SMILES comes first, the peptide text is derived from it. The star is where a group is joined. Boc = CC(C)(C)OC(=O)*

Target: human ether-à-go-go-related gene (hERG) potassium channel (human, UniProt Q12809)
Experiment: primary screen, population patch clamp on CHO cells stably expressing hERG; higher = less effect of the substance
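Further: peak tail current of the secondary pulse compared with the same well before compound.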

Chain of human ether-à-go-go-related gene (hERG) potassium channel (Q12809 whole entry, looked up): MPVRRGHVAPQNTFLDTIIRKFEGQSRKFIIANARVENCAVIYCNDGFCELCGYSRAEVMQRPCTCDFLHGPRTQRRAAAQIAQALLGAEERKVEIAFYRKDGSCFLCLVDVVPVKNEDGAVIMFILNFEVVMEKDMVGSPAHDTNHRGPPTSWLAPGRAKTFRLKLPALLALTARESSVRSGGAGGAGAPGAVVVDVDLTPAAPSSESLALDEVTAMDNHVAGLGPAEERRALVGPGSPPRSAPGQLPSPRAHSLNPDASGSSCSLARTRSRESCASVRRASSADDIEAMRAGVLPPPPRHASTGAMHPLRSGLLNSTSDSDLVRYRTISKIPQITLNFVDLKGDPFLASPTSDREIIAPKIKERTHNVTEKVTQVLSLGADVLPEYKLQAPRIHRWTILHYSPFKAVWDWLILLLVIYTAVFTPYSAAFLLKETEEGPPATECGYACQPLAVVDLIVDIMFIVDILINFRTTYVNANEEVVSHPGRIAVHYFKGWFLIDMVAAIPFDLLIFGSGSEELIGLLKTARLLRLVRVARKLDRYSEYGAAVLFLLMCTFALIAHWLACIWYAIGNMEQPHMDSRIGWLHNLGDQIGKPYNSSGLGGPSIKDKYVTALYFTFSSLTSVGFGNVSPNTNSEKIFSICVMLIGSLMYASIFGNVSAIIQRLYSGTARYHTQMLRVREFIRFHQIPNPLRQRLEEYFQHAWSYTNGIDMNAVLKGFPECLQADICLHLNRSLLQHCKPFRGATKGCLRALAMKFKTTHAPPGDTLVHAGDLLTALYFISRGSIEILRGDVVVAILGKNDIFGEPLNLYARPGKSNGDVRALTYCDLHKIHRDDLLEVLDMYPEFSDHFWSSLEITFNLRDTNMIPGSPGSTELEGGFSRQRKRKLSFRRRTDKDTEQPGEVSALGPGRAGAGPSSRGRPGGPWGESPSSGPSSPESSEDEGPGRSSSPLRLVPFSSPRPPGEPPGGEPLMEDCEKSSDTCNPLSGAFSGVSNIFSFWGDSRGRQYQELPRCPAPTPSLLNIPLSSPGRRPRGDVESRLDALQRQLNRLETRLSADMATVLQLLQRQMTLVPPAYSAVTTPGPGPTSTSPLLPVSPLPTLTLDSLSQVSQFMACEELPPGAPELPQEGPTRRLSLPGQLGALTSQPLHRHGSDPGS

Row | SMILES | hERG current change (%, negative = inhibition) at 10uM
1 | Cc1cc(NC(=O)c2ccc([N+](=O)[O-])cc2)n(CCC#N)n1 | 11%
2 | CCN(CC)CCN(C(=O)c1ccc([N+](=O)[O-])cc1)c1nc2c(OC)cccc2s1.Cl | -73.2%
3 | Cc1[nH]c2ccccc2c1C(=O)C(=O)N1CCC2(CC1)OCCO2 | 7.95%
4 | CN1CC(=O)N(CC(=O)Nc2ccc(Cl)c(C(F)(F)F)c2)C1=O | 8.97%
5 | COc1ccc(-n2c(SCC(=O)Nc3ccccc3)nnc2-c2ccoc2C)cc1 | -71.8%
6 | Cc1sc2ncnc(NC3CCN(Cc4ccccc4)CC3)c2c1C | -79.6%
7 | COc1ccc(CNC(=O)CN(C)S(=O)(=O)c2ccc(Cl)cc2)cc1 | -20.4%
8 | CCN(CC)CCOC(=O)c1cccc(Cl)c1.Cl | -32.4%
9 | CCOC(=O)c1[nH]c2ccc(OC)cc2c1NC(=O)CN1CCc2ccccc2C1 | -12.4%
10 | CC1CCCC(NC(=S)NC(=O)c2cncc(Br)c2)C1C (stereo not drawn) | 21.7%
11 | CS(=O)(=O)c1nc(S(=O)(=O)c2ccc(Cl)cc2)c(NCCN2CCOCC2)s1 | -31.6%
12 | COc1ccc(CNC(=O)c2cccc3c2C(=O)N(CC2CCCO2)C3)cc1 (stereo not drawn) | -34.5%
13 | O=C(OCC(=O)c1ccc(Cl)s1)c1ccc(CO)cc1 | -2.65%
14 | COc1cccc(CNC(=O)CCCn2ncn3c(cc4occc43)c2=O)c1 | -42.9%
15 | CC1(C)Oc2ccc3ccc(=O)oc3c2/C(=C/NCCO)C1=O | 5.11%
16 | Cc1cc(NC(=O)C(C)SCC(=O)Nc2ccccc2N2CCCC2)no1 (stereo not drawn) | 15.1%
17 | CN1CCN(CC(=O)N/N=C\c2c[nH]c3ccccc23)CC1 | 16.2%
18 | CCOc1ccc(NC(=O)C2CCN(C(=O)C3CC(=O)N(c4ccc(C)cc4)C3)CC2)cc1 (stereo not drawn) | -22.1%
19 | c1ccc(N2CCN(c3ncnc4sc5c(c34)CCC5)CC2)cc1 | 12.4%
20 | CC(C)=CCCC(C)N(C=O)C(C)CCC=C(C)C (stereo not drawn) | -1.01%
21 | Cc1noc(C)c1COC(=O)CCN1c2ccccc2Sc2ccccc21 | 7.54%
22 | Cc1ccc(NC(=O)Nc2cccc(Cl)c2)c(C(=O)O)c1 | 19.6%

Row | SMILES | hERG current change (%, negative = inhibition) at 10uM
23 | O=C(CSc1nc2c(c(=O)n1-c1ccc(Cl)cc1)SCC2)N1CCOCC1 | -14.2%
24 | COc1ccc(/C=C/CN2CCN(Cc3cccc(OC)c3)C(CCO)C2)cc1 (stereo not drawn) | -51.9%
25 | O=C(NC1CCS(=O)(=O)C1)/C(=C\c1ccc(F)cc1)NC(=O)c1ccccc1 (stereo not drawn) | -34.7%
26 | Cc1ccc(C(=O)N2CCC(C(=O)Nc3cccc([N+](=O)[O-])c3)CC2)cc1 | -80.1%
27 | C#CCOC(=O)C[N+](C)(C)C/C=C/c1ccccc1.[Cl-] | 10.4%
28 | OCC1(Cc2ccc(Cl)cc2)CCN(Cc2ccc(F)c(F)c2)CC1 | -68.6%
29 | C/C(=C\C(=S)Nc1ccccc1)Nc1ccccc1 | 22.4%
30 | Cc1cccc(-c2cc3nc(C)cc(NCCCN(C)C)n3n2)c1 | -38.1%
31 | CCOC(=O)Nc1cccc2ccccc12 | 1.14%
32 | O=C1C(NS(=O)(=O)c2cccs2)=C(N2CCOCC2)C(=O)c2ccccc21 | -40.8%
33 | Cc1ccc(CN2CCN(CC(=O)NCc3ccc(Cl)cc3)C2=O)cc1 | -50.4%
34 | COc1cc(OC)cc(-c2n[nH]c(=S)n2-c2ccc3c(c2)OCO3)c1 | 15.4%
35 | Cc1cccc(N(C(=O)Cn2nnc3ccccc32)C(C(=O)NC(C)(C)C)c2ccsc2)c1C (stereo not drawn) | 19.7%
36 | COc1ccc(NC(=O)CN(C2CCCCC2)S(C)(=O)=O)cc1Cl | -18.4%
37 | COc1ccc(/C(O)=C2/C(=O)C(=O)N(CCN(C)C)C2c2ccc(F)cc2)cc1Cl (stereo not drawn) | 13.8%
38 | Cc1ccc(S(=O)(=O)N2CCN(C(=O)c3ccc(COc4ccccc4)o3)CC2)cc1 | -0.773%
39 | Cc1ccc(OCCCCN2CCCCC2)c(Br)c1.O=C(O)C(=O)O | -62.6%
40 | CC/C(=N\NC(=O)Nc1ccccc1)c1c(O)n(Cc2ccccc2)c(=O)[nH]c1=O | 3.1%
41 | COC(=O)CCc1nc2c(C#N)c(-c3ccc(Cl)cc3)ccn2n1 | -2.07%
42 | Cc1c(CCOC(=O)c2cc([N+](=O)[O-])cc([N+](=O)[O-])c2)sc[n+]1CCCCS(=O)(=O)[O-] | 23.4%
43 | COc1ccc(C(=O)C[n+]2ccccc2C)cc1.[Br-] | 13.3%
44 | CCOc1ccc(NC(=O)c2ccc(Br)o2)c([N+](=O)[O-])c1 | 5.5%

Row | SMILES | hERG current change (%, negative = inhibition) at 10uM
45 | CC(C)C[C@@H](CN=[N+]=[N-])N1CCN(CC(C)C)CCC1=O | -3.55%
46 | O=C(CSc1nncn1-c1ccccc1)Nc1ccc(N2CCOCC2)cc1 | 3%
47 | O=C(NC1CC2CCCC(C1)N2Cc1ccccc1)c1cccc(F)c1 (stereo not drawn) | -56.8%
48 | CCOc1ccc(NC(=O)CCNC(=O)c2ccco2)cc1 | 6.08%
49 | CCOC(=O)C(CSCc1ccccc1)NC(=O)OC(C)(C)C (stereo not drawn) | -14.8%
50 | Cl.O=C(Nc1cccc(C(F)(F)F)c1)c1cccnc1N1CCN(c2ccccc2)CC1 | 7.25%
51 | CC12CCC(=O)N1C(C(=O)OCC(=O)Nc1cc(S(=O)(=O)N3CCCCC3)ccc1Cl)CS2 (stereo not drawn) | -48.2%
52 | CC(NC(=S)NCCc1ccccc1)C(c1cccs1)N1CCN(C)CC1 (stereo not drawn) | -35.7%
53 | NC(=O)C1CCN(CC(=O)Nc2cccnc2Cl)CC1 | 19.4%
54 | CN(C)c1ccc(/C=N/NC(=O)c2ccccc2)cc1 | 10.9%
55 | CCOC(=O)C1(Cc2ccccc2C(F)(F)F)CCN(C(=O)c2cc(C)n(C)n2)CC1 | -22.6%
56 | CC1CCCN(CCCNC(=O)c2nn(C)c3c2CSc2ccccc2-3)C1 (stereo not drawn) | -72.5%
57 | O=C(O)COn1c(-c2ccccc2)nc2ccc([N+](=O)[O-])cc21 | 11.3%
58 | O=C(CSc1nnc(COc2ccc3c(c2)CCCC3)o1)Nc1ccc(F)cc1 | 10.2%
59 | CCCN(CC(=O)Nc1ccccc1OC)C(=O)c1cccc(S(=O)(=O)Nc2ccc(OC)cc2)c1 | -11.4%
60 | CCc1ccc(OCC(=O)N2CCN(CC(=O)Nc3ccccc3Cl)CC2)cc1 | -80.7%
61 | N#Cc1ccsc1NC(=O)CN1CCN(S(=O)(=O)c2ccccc2C(F)(F)F)CC1 | -56.9%
62 | COc1ccc(CNC(=O)C(c2ccncc2)N(C(=O)Cc2cccs2)c2ccc(C)cc2)cc1 (stereo not drawn) | -15.7%
63 | CC1CCN(C(=S)Nc2ccc(SC(F)F)cc2)CC1 | -33%
64 | CCCCOCCCn1c(-c2ccco2)nc2nc3ccccc3nc21 | -55.9%
65 | COC(=O)C(Cc1ccccc1)NC(=O)C(CC(C)C)NC(=O)OC(C)(C)C (stereo not drawn) (Boc-Leu-Phe-OMe; configuration not given here) | 10.7%
66 | O=S(=O)(c1ccccc1)C(/C=N\O)/C=C/c1ccccc1 (stereo not drawn) | 4.57%

Row | SMILES | hERG current change (%, negative = inhibition) at 10uM
67 | OCCC1CN(Cc2cccc(-n3cccn3)c2)CCN1Cc1ccccc1 (stereo not drawn) | -44.8%
68 | Cc1cc(Nc2ccccc2C(=O)O)n(-c2ccc([N+](=O)[O-])cc2)n1 | 4.19%
69 | O=C(O)C(=O)O.OC(COC(c1ccc(F)cc1)c1ccc(F)cc1)CN1CCCC(C(F)(F)F)C1 (stereo not drawn) | 10.8%
70 | Cc1oc(-c2ccccc2)nc1CN1C(=O)C(C)N=C(c2ccccc2F)c2cc(Cl)ccc21 (stereo not drawn) | -5.78%
71 | CCCC(C)C1(CC)C(=O)NC(=O)N=C1N (stereo not drawn) | -76.5%
72 | COc1ccc(N2CCN(Cc3nc(N)nc(Nc4ccccc4OC)n3)CC2)cc1 | -62%
73 | Cc1[nH][nH]c(=O)c1C(c1cc([N+](=O)[O-])ccc1O)c1c(C)[nH][nH]c1=O | -62.5%
74 | Cc1c(CCOC(=O)CC23CC4CC(CC(C4)C2)C3)sc[n+]1Cc1ccccc1.[Cl-] | -42.1%
75 | COc1cccc(-c2cn(C[C@H]3CC[C@@H]([C@@H]4CC[C@H](Cn5cc(-c6cccc(OC)c6)nn5)O4)O3)nn2)c1 | -72.7%
76 | c1ccc(-c2nc(NC3CCCC3)c3ccccc3n2)cc1 | 20.5%
77 | Cc1cccn2c(=O)c3cc(C(=O)NCCN4CCOCC4)c(=N)n(Cc4ccc(F)cc4)c3nc12 | -72.9%
78 | COc1cc(NC(=O)CCCNC(=O)Cn2cnc3sc4c(c3c2=O)CCCC4)cc(OC)c1OC | 29.6%
79 | COc1ccc(N(CC(=O)NCc2cccs2)S(=O)(=O)c2ccc(F)cc2)cc1 | -0.742%
80 | Oc1ccc(-c2nnc(Nc3ccccc3)c3ccccc23)cc1 | -58.9%
81 | Cc1ccc2[nH]c(=O)c(CN(CCCN(C)C)C(=O)Nc3ccc(Cl)cc3)cc2c1 | -66.1%
82 | CCc1cccc(C)c1NC(=S)NCc1ccccc1 | 0.76%
83 | C=CCOc1ccc(/C=N/NC(=O)CN2CCOCC2)cc1OCC | 12.4%
84 | N#Cc1ccsc1NC(=O)COc1ccc(-c2nnco2)cc1 | 1.95%
85 | Cc1cc(C)nc(N(C#N)CN2C(=O)c3ccccc3S2(=O)=O)n1 | 0.542%
86 | CCc1cc2c(N3CCN(c4ccccc4)CC3)ncnc2s1 | -43.5%
87 | O=C(CN1CCN(Cc2ccccc2)CC1)Nc1cccc(S(=O)(=O)N2CCCCCC2)c1 | -76.3%
